Source: PubChem BioAssay
Hits are enriched below; roughly 1.5% of the tested compounds scored in any of these assays.
MenB inh = M. tuberculosis MenB inhibitors, primary screen, biochemical, absorbance. MenB enzyme assay, absorbance read-out. inhibition, % (no concentration beside the values). 0.43% of 100,000 active; in the data active = inhibition above about 21%, passing the limit was not always enough
Mtb MbtI inh = MbtI salicylate synthase inhibitors, primary screen, biochemical, fluorescence intensity; P9WFX0; purified MbtI enzyme, fluorescence intensity read-out; inhibition, % (no concentration beside the values); 0.89% of 100,000 active; AID 493033, 2011; in the data active = inhibition mostly above about 56%, no sharp cut-off; inactive = mostly below about 77%
AID504770 = growth inhibition of E. coli YBA685, primary screen, V. cholerae RctB inhibitors; E. coli YBA685 rctB-dependent plasmid, OD600 growth, 3 h; stronger effect = lower value; z-score (no concentration beside the values); 0.27% of 130,000 active; in the data active = z-score below about -2, passing the limit was not always enough
Polio RdRp inh = poliovirus RdRp elongation inhibitors, primary screen, biochemical, fluorescence polarization, total intensity; Genome polyprotein (Poliovirus type 1 (strain Mahoney)), P03300; 0.66% of 150,000 active; poliovirus polymerase elongation; stronger effect = lower value; % elongation, % (compound at 16.7 µg/mL); in the data active = % elongation below about 90%
Target sequence (P03300 1749-2209 limits assumed): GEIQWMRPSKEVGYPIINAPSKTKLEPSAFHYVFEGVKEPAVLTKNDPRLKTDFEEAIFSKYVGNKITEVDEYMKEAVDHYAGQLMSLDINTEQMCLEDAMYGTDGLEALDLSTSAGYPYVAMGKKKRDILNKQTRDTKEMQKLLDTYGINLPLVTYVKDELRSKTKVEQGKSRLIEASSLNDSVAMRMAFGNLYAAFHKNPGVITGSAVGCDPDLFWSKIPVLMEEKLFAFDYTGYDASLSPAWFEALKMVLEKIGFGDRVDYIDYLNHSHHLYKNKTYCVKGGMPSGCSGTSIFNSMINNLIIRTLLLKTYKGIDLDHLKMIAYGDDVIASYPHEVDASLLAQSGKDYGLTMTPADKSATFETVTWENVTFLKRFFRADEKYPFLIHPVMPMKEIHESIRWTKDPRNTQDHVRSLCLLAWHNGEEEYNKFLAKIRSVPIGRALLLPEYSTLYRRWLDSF
* marks the source's active call; other numbers are inactive results; · = no result given.

SMILES | MenB inh | Mtb MbtI inh | AID504770 | Polio RdRp inh
NNc1ccc(Cl)c(Cl)c1 | · | -3 | -3.6* | 96
CC(C)CNc1nc(-c2ccccc2)cs1 | -50 | 91* | -0.8 | 102
CC1=CC(=NC(=O)c2ccco2)C(C)=CC1=O | -16 | 100* | 0.4 | 102
O=C(CSc1nccn1-c1cccc(Cl)c1)Nc1ccccc1 | -15 | 9 | -1 | 100
NC(=O)C1CCN(c2nc(C3CC3)nc3c2nnn3Cc2ccccc2Cl)CC1 | 52* | 7 | 2.5 | 102
COC(=O)CC1SC(=O)NC1=S (configuration not stated) | -52 | 84* | -2.7 | 60
O=C(O)C1CCCN(S(=O)(=O)Cc2ccccc2)C1 (configuration not stated) | 18 | -6 | -1.1 | 102
COc1cc(N2C(=O)c3ccccc3C2=O)c(Cl)cc1C(=O)OCC(=O)N1CCCC1 | -23 | -6 | -0.35 | 105
Cn1c2c(c(=O)[nH]c1=O)C(NC(=O)c1ccccc1)(C(F)(F)F)C(=O)N2 (configuration not stated) | 5 | 6 | -0.1 | 100
COc1cc(C2C(C(=O)c3cc4cccc(OC)c4o3)=C(O)C(=O)N2c2nnc(C)s2)cc(Br)c1O (configuration not stated) | -34 | -4 | -0.2 | 75
CCN(CC(=O)Nc1ccc2c(c1)OCCO2)C(=O)C1CC1 | -1 | -8 | -0.55 | ·
COc1ccc(NC(=O)c2ccc(OC)c(OC)c2)cc1 | · | · | -0.9 | ·
N#CCn1cc(/C=C2\C(=O)NC(=O)N(c3cccc(F)c3)C2=O)c2ccccc21 | -24 | 74* | 1.9 | 101
Cc1cccc(-c2nnc(C3CCN(S(=O)(=O)Cc4ccccc4)CC3)o2)c1 | -63 | 72* | -0.5 | 98
CCc1nn2c(=O)cc(COc3ccc(/C=C4/C(=N)N5C=CSC5=NC4=O)cc3)nc2s1 | -7 | -2 | -0.45 | 102
Cc1cc(NS(=O)(=O)c2ccc(N3C(=O)C=CC3=O)cc2)no1 | 12 | 93* | 2.2 | 98
N#Cc1c(-c2ccccc2)cc(-c2ccccc2)nc1SCC(O)CS(=O)(=O)Cc1ccc(Cl)cc1 (configuration not stated) | · | · | · | 89*
CC(=O)Nc1ccc(Br)cc1Cl | · | · | -0.4 | ·
CCOc1cc(C(=O)O)c(N)cc1OC | 12 | 100 | -0.35 | 87*
CCOC(=O)c1cn(C2CC2)c2c(F)c(F)c(F)cc2c1=O | -12 | · | -0.15 | 100
COc1ccc(C2=C(C)C(=O)N(Cc3ccc(C(=O)Nc4cccc(F)c4)cc3)S2(=O)=O)cc1 | · | · | · | 108
NS(=O)(=O)c1ccc(NNC(=O)c2c(F)cccc2Cl)cc1 | -1 | 5 | -0.65 | 99
CCOC(=O)c1c(NC(=O)c2cc(C)on2)sc(C)c1C | · | · | · | 78*
CCOC(=O)[C@@H]1Nc2ccc(C(=O)O)cc2[C@@H]2C=CC[C@H]12 | -15 | 16 | 0.1 | 68*
O=C(Nc1cccc(F)c1)[C@H](Cc1ccccc1)N1Cc2ccccc2C1=O | -20 | -9 | -0.55 | 100
SMILES | MenB inh | Mtb MbtI inh | AID504770 | Polio RdRp inh
O=C1C=CC(=O)N1c1ccccc1C(F)(F)F | · | 98* | -2.5* | 101
CC1=C(C(=O)OC(C)C(C)(C)C)C(c2ccc(O)cc2)NC(=O)N1 (configuration not stated) | -25 | -2 | 0.2 | 99
C/C(=N/NC(=O)c1c(N)no[n+]1[O-])c1cccs1 | -41 | 3 | -0.2 | 103
CSc1nnc(NC(=O)c2ccco2)s1 | · | · | -1.1 | ·
Cc1cc(N)c(O)cc1C | -129 | 100* | -1.1 | 109
CN1CCN(S(=O)(=O)c2ccc3oc(=O)c4ncn(C)c4c3c2)CC1 | -6 | -179 | -2.4* | 102
O=S(=O)(Nc1ccon1)c1cc(F)ccc1F | 5 | -20 | -1.2 | 103
CCC(C)N=Cc1c(O)n(-c2ccccc2)c(=O)[nH]c1=O (configuration not stated) | -3 | 102* | -0.65 | 96
COc1ccccc1NC(=O)CSC(=O)c1ccccc1 | · | 87* | 0.1 | 101
O=c1c(Br)cccc(Br)c1O | -169 | 39 | -3.5* | 105
CCN(CC)C(=O)c1sc(NC(=S)N(C)Cc2cn(CC)nc2C)c(C(=O)OC)c1C | -10 | 11 | 2.1 | 100
